GC-A act: GC-A stimulated cGMP production enhancers – HEK293 GC-A cells, cGMP TR-FRET, EC30 ANP, primary screen; 0.14% of 370,000 active; activation, % at 10 µM; Atrial natriuretic peptide receptor 1 (Homo sapiens), P16066; 0% at EC30 ANP, 100% saturating ANP; in the data active = activation above about 40%
GC-B act: human GC-B receptor activators, primary screen, HEK293 GC-B cells, cGMP TR-FRET, EC30 CNP; 0% at EC30 CNP, 100% saturating CNP; activation, % at 10 µM; Atrial natriuretic peptide receptor 2 (Homo sapiens), P20594; 0.11% of 370,000 active;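 active = activation at 10 µM reaching about 35% in either raw or pattern-adjusted values, limit read from the data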
MsrA inh: bovine MsrA enzyme inhibitors, primary screen, biochemical, absorbance, HTS; Methionine sulfoxide reductase A (Bos taurus); AID 651718, 2012; purified bovine MsrA, absorbance read-out; inhibition, % at 15.5 µM; 0.75% of 360,000 active;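 also: 0% = vehicle wells with enzyme and 100% = reference inhibitor wells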
bovine MsrA act: bovine MsrA enzyme activators, primary screen, biochemical, absorbance, HTS; purified bovine MsrA, absorbance read-out; activation, % at 10.6 µM; 0.3% of 360,000 active; in the data active = activation above about 7.5%;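 also: 0% = vehicle and 100% = reference activator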
MsrA inh confirm: bovine MsrA inhibitors, retest, confirmation, biochemical, absorbance, HTS; shares compounds with MsrA inh; inhibition, % at 15.5 µM; 41% of 2,300 active; purified bovine MsrA, absorbance read-out; AID 651822, 2012;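 also: coupled to thioredoxin reductase with NADPH and selenocystamine and DMSO as substrate; 0% = vehicle only and 100% = full effect of reference inhibitor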
* = called active by the depositor; · = not tested or not shown. Only some compounds are listed: those with a hit (about 1.2% of all), similar ones and a draw of the others. Rule as the data show it, unless noted: active = inhibition above about 4.5%; inactive = the rest.

SMILES | GC-A act | GC-B act | MsrA inh | bovine MsrA act | MsrA inh confirm
COC(=O)[C@]12C[C@H](CC(=O)N3CCCCC3)C(=O)N(CCC3=CCCCC3)C1=C[C@H](C1CCCC1)O[C@@H]2C | -2 | 5 | · | · | ·
COC(=O)C1=C(C(=O)OC)[C@@]2([C@H](Cc3ccc(C)cc3)Nc3ccccc3)C=C[C@@H]1O2 | -35 | -27 | · | · | ·
CC(=O)N1CCc2c(sc(NC(=O)c3cccc(N4C(=O)CCC4=O)c3)c2C(N)=O)C1 | -1 | 2 | 4.8* | -3 | ·
CSc1nc(N2CCOCC2)c2c(c1C#N)CCCCC2 | -1 | -4 | 5.5* | -2 | 3
COc1cccc(C2c3c(ncn(-c4ccccc4)c3=N)Oc3ccc4ccccc4c32)c1OC (configuration not stated) | -24 | -18 | · | · | ·
O=C(N/N=C/c1cccnc1)/C(=C\c1cccs1)NC(=O)c1ccccc1 | 0 | 4 | 7.3* | 3 | 4.7*
Cc1c(NC(=S)N/N=C/c2ccc(N(C)C)cc2)c(=O)n(-c2ccccc2)n1C | -2 | -3 | 5.0* | -6 | 4.6*
C=CCOc1cccc(/C=C\c2nc(O)c([N+](=O)[O-])c(=O)[nH]2)c1 | -5 | 2 | 4.8* | -2 | 4
CCOc1cc(/C=C2/C(=O)ON=C2C)cc(Br)c1O | 8 | 2 | 5.0* | -11 | 3
Cc1nonc1C(=O)N/N=C/c1cc2c(cc1Br)OCO2 | 2 | -1 | 0 | -12 | ·
CCCC[C@H]1C2CC(OC(=O)Nc3cccc(Cl)c3)C(C2)[C@H]2CCCCN21 (some centres not stated) | 0 | 2 | · | · | ·
COC(=O)c1ccc2nc(-c3ccc(C)cc3)c(Cc3cccc(F)c3)n2c1 | 32 | 46* | -1 | -1 | ·
N#C/C(=C\C=C\c1ccccc1)C(=O)N1CCCC1 | -3 | 0 | 4.8* | -3 | 4.8*
COc1ccc2c(c1)CCCN2C(=O)C1CCCN(S(=O)(=O)c2cccs2)C1 (configuration not stated) | -5 | -1 | · | · | ·
O=C1CCCC(O)=C1N=Nc1ccc(Cl)c(Cl)c1 | -2 | -4 | 4 | -2 | ·
COc1ccc(CC(=O)N(Cc2ccccc2)c2ccccc2C(=O)Nc2cc(OC)ccc2OC)cc1 | -16 | -12 | · | · | ·
CCc1ccc(/C=C2\SC(N3CCCC3)=NC2=O)cc1 | -4 | -2 | 4.8* | -5 | 3
CCCC1CCC2(CC1)CCC2OC(=S)NCc1ccc(Cl)cc1 (configuration not stated) | -3 | -4 | · | · | ·
O=C(NCC1CCCO1)C(=O)N/N=C/c1ccc(O)c(Cl)c1 (configuration not stated) | 0 | -1 | 5.3* | -6 | 4
O=C(NC1CCC1)O[C@H]1CC[C@@]23CCCN2C(=O)CCC[C@H]3C1 | 4 | -4 | · | · | ·
CCCCCCC[C@H](N)[C@H](O)C(=O)N(C)[C@@H](CCS(C)=O)C(=O)N[C@@H](Cc1ccc(O)cc1)C(=O)O (some centres not stated) | 0 | 2 | · | · | ·
Cc1ccc(-n2[nH]c(C)c(C=Nc3ccc4[nH]c(=O)[nH]c4c3)c2=O)cc1C | -8 | -7 | 2 | -8 | ·
Cc1noc(/C=C/c2cccnc2)c1[N+](=O)[O-] | 12 | -4 | 5.3* | -10 | 3
CN(Cc1cn(Cc2ccccc2)nn1)S(=O)(=O)c1ccc(F)cc1Br | 1 | 6 | · | · | ·
O=C(Nc1cccc(C(=O)O)c1)/C(=C\c1ccc2c(c1)OCO2)NC(=O)c1ccccc1 | 2 | 0 | 5.5* | -6 | 3
SMILES | GC-A act | GC-B act | MsrA inh | bovine MsrA act | MsrA inh confirm
CC(Sc1ncc(C(F)(F)F)cc1Cl)C(=O)NC(N)=O (configuration not stated) | -2 | 0 | 19* | -4 | 15*
CC(=O)N1c2ccccc2C(C)=NCC1C(=O)NC1CCCCC1 (configuration not stated) | 0 | 0 | · | · | ·
C[C@H]1O[C@@H](n2c3ccc(Cl)cc3c3ccc4c5cc(Cl)ccc5[nH]c4c32)[C@H](O)[C@H](O)[C@H]1O | 3 | -10 | · | · | ·
CCN(CC)C(=O)c1ccc2nc(-c3ccccc3)c(-c3ccccc3)nc2c1 | -5 | -3 | 1 | -3 | ·
Cc1ccc(Cc2c(-c3ccc(C#N)cc3)nc3ccc(Br)cn23)cc1 | 30 | 33 | 0 | -3 | ·
Cc1ccccc1-c1nc(C#N)c(N2CCCCC2)o1 | 0 | 3 | 8.4* | -4 | 8.6*
Nc1nc(=S)c2ncn(C3CCCC3)c2[nH]1 | 31 | 30 | 5.0* | 2 | 4
O=C(Cc1ccc(-n2c(=O)c3ccccc3n(Cc3ccccc3F)c2=O)cc1)NCC1CCCO1 (configuration not stated) | 29 | 27 | 1 | -3 | ·
O=C(Nc1cccc(C(=O)O)c1)/C(=C\c1ccc2c(c1)OCO2)NC(=O)c1ccc(Br)cc1 | 2 | 2 | 6.1* | -19 | 2
COc1ccc(CN2CCC(CNC(=O)Nc3ccc(C)c(F)c3)CC2)cc1 | -4 | 2 | · | · | ·
Cn1nc(C(=O)OCC(=O)Nc2ccccc2[N+](=O)[O-])c2ccccc2c1=O | -2 | -2 | 0 | -3 | ·
Cc1ccc(-c2cc(-c3nnc(SCC(=O)N4c5ccccc5Sc5ccccc54)n3N)[nH]n2)cc1 | -5 | 7 | · | · | ·
COc1ccccc1/C=N/NC(=O)c1sc(C)nc1C | -2 | -1 | 5.1* | -6 | 1
CN(C)/C=C1\N=C(c2ccccc2)OC1=O | -8 | 1 | 8.9* | -11 | 6.0*
NS(=O)(=O)c1ccc(N/N=C/c2cn(-c3ccccc3)nc2-c2cccs2)cc1 | -5 | 1 | 7.0* | -4 | 2
COc1ccc(/C=N/NC(=O)c2cc3c(OC)ccc(OC)c3[nH]2)cc1O | -15 | -4 | 6.6* | -5 | 5.8*
CCCCOCC1CN(CCCC)S(=O)(=O)c2c(cccc2N2CCCCC2)O1 (configuration not stated) | 3 | -10 | 1 | · | ·
COc1ccc(/C=C(/NC(=O)c2ccccc2)C(=O)N/N=C/c2cccs2)cc1OC | 2 | 6 | 4.8* | -7 | 6.0*
CCCCCCSC1=C(C#N)C(=O)NC2(CCCCC2)S1 | 8 | -1 | 5.2* | -9 | 4
COc1ccc(OCc2cc(/C=N\NC(=O)c3ccccc3)ccc2OC)cc1 | -8 | -4 | 1 | -4 | ·

Bioassay records as filed in PubChem BioAssay.
